Results from PubChem BioAssay (NCI).
This is part of a sample that, as a whole, favours compounds with a hit. Of some 83,000 tested, about 20% had one in any assay.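 Cells were grown in 96-well plates and exposed to the test compound at a single concentration for 48 hours; results are reported as percent growth, with values below 10 considered active.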 Values without a mark were called inactive. Active and inactive are the calls of the source.

Tests used:
Assay in all cases: NCI-60 one-dose screen, 48 h (100 = growth as untreated, 0 = no growth, -100 = all killed)
Conditions in all cases: 10 µM unless noted
RPMI-8226 leukemia = system: RPMI-8226 leukemia
OVCAR-8 ovarian = system: OVCAR-8 ovarian
OVCAR-5 ovarian = system: OVCAR-5 ovarian
OVCAR-4 ovarian = system: OVCAR-4 ovarian
SK-OV-3 ovarian = system: SK-OV-3 ovarian
IGROV1 ovarian = system: IGROV1 ovarian
OVCAR-3 ovarian = system: OVCAR-3 ovarian
HS 578T breast = system: HS 578T breast
NCI/ADR-RES ovarian = system: NCI/ADR-RES ovarian
T-47D breast = system: T-47D breast
BT-549 breast = system: BT-549 breast
MDA-MB-435 melanoma = system: MDA-MB-435 melanoma
SW-620 colon = system: SW-620 colon
MCF7 breast = system: MCF7 breast
HCT-116 colon = system: HCT-116 colon
HCC-2998 colon = system: HCC-2998 colon
KM12 colon = system: KM12 colon
SR leukemia = system: SR leukemia

SMILES: Cc1cc(C(=O)CSc2nc3ccccc3c(=O)[nH]2)c(C)n1C
- growth (RPMI-8226 leukemia): 91.6%
- growth (OVCAR-8 ovarian): 96.4%
- growth (OVCAR-5 ovarian): 90.8%
- growth (OVCAR-4 ovarian): 123%
- growth (SK-OV-3 ovarian): 108%
- growth (IGROV1 ovarian): -33.9% (active)
- growth (OVCAR-3 ovarian): 91%
- growth (HS 578T breast): -35.7% (active)
- growth (NCI/ADR-RES ovarian): 103%
- growth (T-47D breast): 79.9%
- growth (BT-549 breast): 89.8%
- growth (MDA-MB-435 melanoma): 101%
- growth (SW-620 colon): 102%
- growth (MCF7 breast): 95.1%
- growth (HCT-116 colon): 106%
- growth (HCC-2998 colon): 72.9%
- growth (KM12 colon): 96.7%

SMILES: N#CC1=C(N)OC2=C(C(=O)CCC2)C1c1ccco1 (stereo not given)
- growth (RPMI-8226 leukemia): 100%
- growth (OVCAR-8 ovarian): 103%
- growth (OVCAR-5 ovarian): 104%
- growth (OVCAR-4 ovarian): 106%
- growth (SK-OV-3 ovarian): 98.2%
- growth (IGROV1 ovarian): 107%
- growth (OVCAR-3 ovarian): 113%
- growth (HS 578T breast): 115%
- growth (NCI/ADR-RES ovarian): 103%
- growth (T-47D breast): 92.6%
- growth (BT-549 breast): 110%
- growth (MDA-MB-435 melanoma): 98.9%
- growth (SW-620 colon): 110%
- growth (MCF7 breast): 95.5%
- growth (HCT-116 colon): 103%
- growth (HCC-2998 colon): 104%
- growth (KM12 colon): 110%

SMILES: COC1=CC(c2ccc[nH]2)=N/C1=C\c1[nH]c(C)c(CCCn2cc(CCCCCCCCC[C@@H]3Cc4cc(O)ccc4C4CC[C@]5(C)[C@@H](O)CC[C@H]5C43)nn2)c1C (stereo not given in full)
- growth (SR leukemia): 66.7%
- growth (OVCAR-8 ovarian): 70.4%
- growth (OVCAR-5 ovarian): 32%
- growth (IGROV1 ovarian): 78.1%
- growth (OVCAR-3 ovarian): 63.2%
- growth (HS 578T breast): 55.7%
- growth (NCI/ADR-RES ovarian): 69.5%
- growth (T-47D breast): 38.4%
- growth (BT-549 breast): 67.6%
- growth (MDA-MB-435 melanoma): 72.4%
- growth (SW-620 colon): 44.8%
- growth (MCF7 breast): 16.4%
- growth (HCT-116 colon): 37.3%
- growth (HCC-2998 colon): 36.4%
- growth (KM12 colon): 16.2%

SMILES: COc1ccc2c(c1)C(C)Cc1c(N(C)C)ncnc1N2C (stereo not given)
- growth (RPMI-8226 leukemia): 30.8%
- growth (OVCAR-8 ovarian): 40.8%
- growth (OVCAR-5 ovarian): 73.2%
- growth (OVCAR-4 ovarian): 62.4%
- growth (SK-OV-3 ovarian): 30%
- growth (IGROV1 ovarian): 54.4%
- growth (OVCAR-3 ovarian): 10.3%
- growth (HS 578T breast): 13.3%
- growth (NCI/ADR-RES ovarian): 36.2%
- growth (T-47D breast): 34.7%
- growth (BT-549 breast): 17.7%
- growth (MDA-MB-435 melanoma): -5.79% (active)
- growth (SW-620 colon): 21.4%
- growth (MCF7 breast): 19.5%
- growth (HCT-116 colon): 23.7%
- growth (HCC-2998 colon): 74.6%
- growth (KM12 colon): 23.6%

SMILES: NC(N)=NC(N)=Nc1ccccc1-c1ccccc1
- growth (RPMI-8226 leukemia): 112%
- growth (OVCAR-8 ovarian): 113%
- growth (OVCAR-5 ovarian): 110%
- growth (OVCAR-4 ovarian): 110%
- growth (SK-OV-3 ovarian): 123%
- growth (IGROV1 ovarian): 110%
- growth (OVCAR-3 ovarian): 117%
- growth (HS 578T breast): 109%
- growth (NCI/ADR-RES ovarian): 117%
- growth (T-47D breast): 108%
- growth (BT-549 breast): 131%
- growth (MDA-MB-435 melanoma): 103%
- growth (SW-620 colon): 107%
- growth (MCF7 breast): 110%
- growth (HCT-116 colon): 102%
- growth (HCC-2998 colon): 105%
- growth (KM12 colon): 107%

SMILES: CCOC(=O)C1=C(CSC(=S)N(C2CCCCC2)C2CCCCC2)N(C)C(=O)NC1c1ccccc1 (stereo not given)
- growth (RPMI-8226 leukemia): 35.8%
- growth (OVCAR-8 ovarian): 49.2%
- growth (OVCAR-5 ovarian): 92%
- growth (OVCAR-4 ovarian): 45%
- growth (SK-OV-3 ovarian): 71.4%
- growth (IGROV1 ovarian): 56.3%
- growth (OVCAR-3 ovarian): 56.1%
- growth (HS 578T breast): 80.7%
- growth (NCI/ADR-RES ovarian): 64%
- growth (T-47D breast): 50.2%
- growth (BT-549 breast): 66.3%
- growth (MDA-MB-435 melanoma): 58.1%
- growth (SW-620 colon): 37.2%
- growth (MCF7 breast): 46.4%
- growth (HCT-116 colon): 26.2%
- growth (HCC-2998 colon): 71.9%
- growth (KM12 colon): 55.7%

SMILES: Nc1c(C(=O)Nc2cccc(C(F)(F)F)c2)sc2nc3c(cc12)C(O)CCC3 (stereo not given)
- growth (RPMI-8226 leukemia): 15.6%
- growth (OVCAR-8 ovarian): 46.2%
- growth (OVCAR-5 ovarian): 53.5%
- growth (OVCAR-4 ovarian): 58.5%
- growth (SK-OV-3 ovarian): 25.7%
- growth (IGROV1 ovarian): 54.4%
- growth (OVCAR-3 ovarian): 2.06% (active)
- growth (HS 578T breast): 51.2%
- growth (NCI/ADR-RES ovarian): 22.5%
- growth (T-47D breast): 17%
- growth (BT-549 breast): 52.9%
- growth (MDA-MB-435 melanoma): -16.7% (active)
- growth (SW-620 colon): 33.1%
- growth (MCF7 breast): 10.2%
- growth (HCT-116 colon): 35.2%
- growth (HCC-2998 colon): 78.8%
- growth (KM12 colon): 18.1%

SMILES: COc1cc2nc(Cl)nc(NCCO)c2cc1OC
- growth (RPMI-8226 leukemia): 98.3%
- growth (OVCAR-8 ovarian): 98.3%
- growth (OVCAR-5 ovarian): 100%
- growth (OVCAR-4 ovarian): 102%
- growth (SK-OV-3 ovarian): 119%
- growth (IGROV1 ovarian): 108%
- growth (OVCAR-3 ovarian): 111%
- growth (HS 578T breast): 104%
- growth (NCI/ADR-RES ovarian): 112%
- growth (T-47D breast): 101%
- growth (BT-549 breast): 112%
- growth (MDA-MB-435 melanoma): 106%
- growth (SW-620 colon): 104%
- growth (MCF7 breast): 100%
- growth (HCT-116 colon): 113%
- growth (HCC-2998 colon): 102%

SMILES: CC1Cc2c(N(C)C)ncnc2N(C)c2ccc(Cl)cc21 (stereo not given)
- growth (RPMI-8226 leukemia): 31.3%
- growth (OVCAR-8 ovarian): 45.9%
- growth (OVCAR-5 ovarian): 73.8%
- growth (OVCAR-4 ovarian): 49.7%
- growth (SK-OV-3 ovarian): 46.3%
- growth (IGROV1 ovarian): 57.5%
- growth (OVCAR-3 ovarian): 5.13% (active)
- growth (HS 578T breast): -1.26% (active)
- growth (NCI/ADR-RES ovarian): 25.9%
- growth (T-47D breast): 37.1%
- growth (BT-549 breast): 24.6%
- growth (MDA-MB-435 melanoma): -32.2% (active)
- growth (SW-620 colon): 17.9%
- growth (MCF7 breast): 15.2%
- growth (HCT-116 colon): 16.9%
- growth (HCC-2998 colon): 50.1%
- growth (KM12 colon): 23.6%
